Results taken from PubChem BioAssay AID430 (Sanford-Burnham Center for Chemical Genomics, 2006).
Screen size: about 63,000 compounds; about 1,100 (1.7%) were called active. Only a selection was taken, and actives are over-represented in it overall. Potency and affinity values are given separately. Unmarked numbers belong to inactive results. Rule as the data show it: active = cytotoxicity above about 50%; inactive = the rest.

Assay: HPDE-C7 pancreatic duct cell viability loss – fluorescence, HTS (AID 430);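 also: cells exposed to compound for 48 hours before viability readout; 0% = vehicle and 100% = reference cytotoxic drug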
Conditions: HPDE-C7 pancreatic duct cells viability, at 10 µM, stronger effect = higher value

| Structure (SMILES) | cytotoxicity |
| --- | --- |
| Cc1nc(NCc2ccco2)c2c3c(sc2n1)CCC3 | 56.1% (active) |
| CCOC(=O)C1=C(C)NC(=O)NC1/C(C)=C/c1ccccc1 (stereo unspecified) | -16% |
| COC(=O)Cn1c2ccccc2c2nc(C)sc21 | 2.7% |
| Cc1cc(C(=O)CSc2nnc(-c3ccccc3)n2C)c(C)n1C | 5.7% |
| Cc1cccc(-c2nnc3n2N=C(c2ccccc2Br)CS3)c1 | 15% |
| COc1ccccc1CNC(=O)CN(c1ccc(C)cc1)S(=O)(=O)c1c(C)n[nH]c1C | 4.9% |
| CCOC(=O)c1c(C)oc2c1c(C(c1cccnc1)N1CCN(C)CC1)c(O)c1ccccc12 (stereo unspecified) | 112% (active) |
| COc1ccc(S(=O)(=O)N2CCCC2C(=O)Nn2cnnc2)cc1 (stereo unspecified) | -10.2% |
| COC(=O)c1ccccc1NC(=O)Cn1cc2c(n1)CCC(C)C2 (stereo unspecified) | -7.1% |
| CC1CCCN(S(=O)(=O)c2ccc(NC(=O)c3cccc(-n4cnnn4)c3)cc2)C1 (stereo unspecified) | 18.2% |
| Cc1cccc2cc(C#N)c(SCC(=O)N3CC(=O)Nc4ccccc43)nc12 | 53.4% (active) |
| COCCNC(=O)c1cc2c(=O)n3cccc(C)c3nc2n1C | 52.8% (active) |
| CCN1CCN(C(c2cccs2)C(C)NC(=O)c2ccccc2)CC1 (stereo unspecified) | 2.9% |
| COc1ccc(-c2cc(C(=O)Nc3cc(C)n(Cc4ccc(Cl)cc4)n3)no2)cc1OC | 6.9% |
| CCCCCNC(=O)c1ccc2c(=O)n(CC3CCCO3)c(=O)[nH]c2c1 (stereo unspecified) | -2.3% |
| CCN(CC)c1ccc2c(C)c(-c3ccc(N)cc3)c(=O)oc2c1 | 11% |
| COc1ccc(C(O)C(CN2CCOCC2)c2ccccc2)cc1F (stereo unspecified) | -2.2% |
| COc1cccc2c1nc(C)c1cc(C)oc12 | -6.1% |
| COc1ccc(NS(=O)(=O)c2ccc3oc4ccccc4c3c2)cn1 | 25.3% |
| CC(=O)Oc1cc2c(C(=O)NCCCN3CCOCC3)c(C)oc2c2ccccc12 | 5.1% |
| COc1cc(NC(=O)C2CCCC2)c(OC)cc1Cl | -20.5% |
| CCOC(=O)Cc1csc(NC(=O)CSc2ncnc3c2cnn3-c2ccccc2Cl)n1 | 57.4% (active) |
| CCC(C)Oc1cccc(C(=O)Nc2ccccc2N2CCOCC2)c1 (stereo unspecified) | 1.7% |
| CCOc1ccc(Nc2cc(C)nc(-n3nc(C)cc3C)n2)cc1 | 49.1% |
| CC(C)NC(=O)Cn1c(SCC(=O)N2CCCCCC2)nc2ccccc21 | -7.8% |
| COC(=O)c1c(NC(=O)c2ccc(Br)o2)sc(C)c1C | 11% |

| Structure (SMILES) | cytotoxicity |
| --- | --- |
| Cc1cc(C)c2c(=O)n(CC(=O)NCCCN3CCN(c4ccccc4F)CC3)sc2n1 | 88.5% (active) |
| Cc1cc(NCCCN)nc(-c2ccccc2O)n1 | 16.4% |
| Nc1nc(-c2ccccc2)cc(C(F)(F)F)n1 | -0.7% |
| Cc1cc(C2N=C(N)Nc3nc4ccccc4n32)c(C)n1-c1ccccc1Cl (stereo unspecified) | 2.7% |
| Cc1ccc(CC2SC(=O)NC2=O)cc1Cl (stereo unspecified) | -2.2% |
| CN(C)c1ccc(CN2CCCC(O)C2)cc1 (stereo unspecified) | 0.6% |
| FC(F)(F)c1cc(-c2ccco2)nc(-n2cnc3ccccc32)n1 | 0% |
| CC(C)Cc1nc(N2CCCCC2)c(C#N)c2c1CCC2 | 11.9% |
| FC(F)(F)c1cc(-c2cccs2)nc(N2CCOCC2)n1 | -7.3% |
| COCCNC(=O)CN(CC1CCCO1)C(=O)CCC(=O)Nc1ccccn1 (stereo unspecified) | -5.6% |
| O=C(NCc1ccco1)c1sc(=S)n2c1[nH]c(=O)c1ccccc12 | 82.7% (active) |
| Cc1nc(SCc2c(F)cccc2Cl)c2c(=O)n(C)c(=O)n(C)c2n1 | -26.2% |
| O=C1CCC(=O)N1OCCOc1ccc2c(c1)CCC2 | -1.4% |
| CCc1c(C)sc(NC(=O)c2cccs2)c1C(=O)OC(C)C | 58.9% (active) |
| Cc1nn(CCC(=O)O)c2nc(-c3cccnc3)cc(C(F)(F)F)c12 | -17.9% |
| Nc1ccc(-c2cc(N)n(-c3ccccc3)n2)cc1 | 14.8% |
| COc1ccccc1N1CCN(Cc2cccc(OC)c2OC)CC1 | 3.3% |
| c1cncc(-c2nnc(SCc3nc4ccccc4[nH]3)o2)c1 | -14.6% |
| Nn1c(SCC(=O)NCc2ccccc2)nnc1C1CC1 | 6.6% |
| COc1cc(NC(=O)c2c(F)c(F)c(F)c(F)c2F)c(OC)cc1Cl | 55.4% (active) |
| C=C(C)COc1ccc(-c2[nH]ncc2Oc2ccccc2OCC)c(O)c1 | 86% (active) |
| CN(C)c1nc(SCCOC(=O)Nc2ccccc2)nc(N(C)C)n1 | 19.3% |
| Cc1ccc(S(=O)(=O)c2cc3c(=O)n4ccccc4nc3n(Cc3ccco3)c2=N)cc1 | 21.9% |
| COC(=O)c1ccc(NC(=O)CCN2CCN(c3ccccc3)CC2)cc1 | 37.6% |
| Cc1ccc2nc(NC3=NCN(Cc4ccc5c(c4)OCO5)CN3)nc(C)c2c1 | 8.3% |
